Assay outcomes deposited in PubChem by several laboratories.
Most compounds without a hit are left out; they make up all but 3.6% or so of the library.
TWEAK Fn14 block: blocks TWEAK-Fn14 interaction in a reporter cell assay; AID 1159606; inhibition, % at 10 µM; actives 2% (n = 360,000); TWEAK-stimulated Fn14 reporter cells, luciferase luminescence, 8 h; in the data active means inhibition above about 50%
HSF-1 act: increases HSF-1 driven luciferase reporter signal; actives 1.7% (n = 300,000); AID 504408; NIH3T3-HGL HSF-1 luciferase reporter, MG132, 8 h; 100% = twice DMSO control signal; activation, % at 9 µM;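 active means mean replicate activation of at least 50% with a set share of replicates each reaching 50%; inconclusive means only one of those two conditions met; inactive means mean below 50% and too few replicates reaching it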;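 further: 0% = median of the neutral control wells and 100% = twice that signal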
EBV LMP1 NFkB: inhibitors of Epstein-Barr LMP1-induced NF-kappaB reporter; LMP1-induced NF-kappaB luciferase reporter cells, luminescence; AID 504558; inhibition, % at 12.5 µM; actives 0.69% (n = 350,000); in the data active means inhibition above about 41%; inconclusive means no clear call, values can overlap the other calls;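 further: 0% = neutral control wells and 100% = reference inhibitor control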
TROY NFkB inh: inhibitors of TROY-dependent NF-kB signaling; Q293 LMP1-TROYcd NF-kB luciferase reporter, 4 h; inhibition, % at 10 µM; actives 0.98% (n = 360,000); AID 1347056;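 active means compounds whose plate-normalised and pattern-corrected inhibition of the luciferase reporter signal at the single screening dose is 50% or more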
LGR2 inh: blocks bursicon-induced cAMP signaling via Drosophila LGR2; HEK293 LGR2, CRE-luciferase, bursicon-stimulated, 4 h; inhibition, % at 9.99 µM; actives 0.35% (n = 380,000); AID 720647;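 active means drop in luminescence signal, shown as inhibition above about 50% in the replicate tests, limit read from the data, passing the limit was not always enough; inconclusive means probably only some replicates passing the limit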;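 further: agonist challenge used bursicon conditioned medium at about half maximal strength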
HSF1 inh: HSF1 inhibition; NIH3T3-HGL HSE-luciferase, MG132-induced, luminescence 8 h; hits give low values; activity change, negative = inhibition, % at 7.5 µM (by protocol); actives 0.77% (n = 300,000); AID 2098;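 active means more than half of replicate wells show activity change below -50%, luminescence cut by over half; inconclusive means some wells, but at most half, below -50%; inactive means no replicate well below -50%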;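 further: luciferase reports HSF-1 transcriptional activity via heat shock element; 0% = median of DMSO wells and -100% = zero luminescence signal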
* hit, by the source's call; ? = inconclusive; · = not tested or not shown.

SMILES	TWEAK Fn14 block	HSF-1 act	EBV LMP1 NFkB	TROY NFkB inh	LGR2 inh	HSF1 inh
Cc1ccc([N+](=O)[O-])cc1N=Nc1c(C)[nH]n(C(N)=S)c1=O	-4	8	1	0	-16	6
Cc1nc([N+](=O)[O-])c(Br)n1Cc1ccc(Cl)c(Cl)c1	81*	26	-9	31	22	28
O=c1nc(Nc2ccccc2)oc2ccccc12	-17	30	-14	-64	-78	9
COc1ccc(C(=O)Oc2ccc(/C=N/O)cc2)cc1	-36	-71	-17	-73	-39	-64*
CNC[C@@H]1Oc2cc(C#Cc3ccccc3F)ccc2S(=O)(=O)N([C@@H](C)CO)C[C@H]1C	·	·	·	·	1	·
Cc1[nH]n(-c2ccccc2)c(=O)c1C(C[N+](=O)[O-])c1ccc(F)cc1 (stereo unspecified)	-13	282*	11	5	-1	238
Oc1ccc2ccccc2c1CN1CCCC1	3	-9	-1	-2	39	-1
O=C(COc1ccccc1)NCCSCc1ccccc1Cl	-22	70*	-25	-44	·	39
O=S(=O)(/C=C/C=C/S(=O)(=O)c1ccccc1)c1ccccc1	93*	·	-10	46	46	·
COc1ccc(S(=O)(=O)N(C)C[C@@H]2Oc3ccc(NC(=O)Nc4ccc(F)cc4)cc3C(=O)N([C@H](C)CO)C[C@H]2C)cc1	·	·	·	·	10	·
O=C(CN1C(=O)CSc2ccc(S(=O)(=O)N3CCOCC3)cc21)NCCc1ccccc1	97*	·	2	-1	4	·
COc1ccc(CN(C)C[C@@H]2OCCCC[C@@H](C)Oc3ccc(NC(=O)Cc4ccccc4)cc3C(=O)N([C@@H](C)CO)C[C@@H]2C)cc1	·	·	·	·	7	·
COc1ccc2cc(C(N)=O)/c(=N\NC(=O)c3ccccc3)oc2c1	89*	-34	46*	58*	?	-29
Cc1ccc(NS(=O)(=O)c2ccc(NC(=O)CSc3ccc(Cl)cc3)cc2)c(C)c1	30	19	2	30	·	21
O=C(COc1cccc(NC(=O)c2cccc([N+](=O)[O-])c2)c1)c1ccc(F)cc1	42	15	9	46	·	16
COc1ccccc1CNC(=O)C[C@H]1CC[C@H]2[C@@H](COC[C@@H](O)CN2C(=O)Nc2ccc(C(F)(F)F)cc2)O1	·	·	·	·	18	·
O=C(N/N=C/c1ccccn1)c1cc(C2CC2)[nH]n1	-7	24	-13	-52	-51	16
CC(C)NC(=O)Nc1ccc2c(c1)C(=O)N([C@H](C)CO)C[C@@H](C)[C@@H](CN(C)Cc1ccc(C(=O)O)cc1)OCCCC[C@H](C)O2	·	·	·	·	-12	·
CN=c1scc(-c2ccc(F)cc2)n1/N=C/c1ccc(O)c(O)c1	88*	·	9	76*	75*	·
O=C(Nc1ccc2c(c1)C(=O)NC2=O)c1ccc(Cl)s1	-20	29	11	-26	-5	15
Cc1c(C(=O)N2CCN(Cc3ccc4c(c3)OCO4)CC2)sc2ncnc(N3CCN(c4ccccc4F)CC3)c12	88*	7	13	50	20	6
O=S(=O)(N[C@@H]1CC[C@H](CCn2cc(-c3ccccn3)nn2)O[C@H]1CO)c1cccc(F)c1	·	·	·	·	0	·
Cc1noc(C)c1S(=O)(=O)Nc1ccc2c(c1)CC(=O)N([C@H](C)CO)C[C@H](C)[C@@H](CN(C)Cc1ccc(Cl)c(Cl)c1)O2	·	·	·	·	17	·
COc1ccc(Nc2nc3cc(C)ccc3cc2C#N)c(OC)c1	-5	-12	0	-3	7	-2
N/C(=N\OC(=O)COc1ccc(Br)cc1Cl)c1ccccn1	66*	51*	-7	22	?	13
SMILES	TWEAK Fn14 block	HSF-1 act	EBV LMP1 NFkB	TROY NFkB inh	LGR2 inh	HSF1 inh
Cc1c(C(=O)N(Cc2ccncc2)CC2CCCO2)oc2c(F)cccc12 (stereo unspecified)	7	53*	-5	-7	2	10
Cc1ccc(NC(=O)c2cnc(N3CCN(c4ccccn4)CC3)c3ccccc23)c(Br)c1	93*	-66	29	68*	34	-63*
Clc1ccccc1CSc1nnc(-c2ccccn2)n1Cc1ccco1	3	120*	-7	3	·	96
O=C1C2CC=CCC2C(=O)N1c1ccc(NCCc2ccc(Cl)cc2)c([N+](=O)[O-])c1 (stereo unspecified)	15	48	-17	-16	·	27
C[C@@H]1CN([C@H](C)CO)C(=O)c2ccccc2-c2ccccc2CO[C@@H]1CN(C)C(=O)c1ccccc1	·	·	·	·	7	·
N#Cc1ccccc1NC(=O)COc1ccc2c(c1)OCO2	-24	88*	-12	-26	-49	41
COc1ccc(S(=O)(=O)Nc2cccc3c2O[C@@H](CN(C)S(=O)(=O)c2ccc(C)cc2)[C@H](C)CN([C@@H](C)CO)C3=O)cc1	·	·	·	·	-1	·
O=C1OC2(CCCCC2)OC(=O)C1=CNc1nccs1	55*	-60	-2	·	·	?
Oc1ccc(C[C@H]2CNC(=S)N2CC2CCCN2C[C@H](Cc2ccc(O)cc2)N2C[C@H](Cc3ccc(O)cc3)N(CC3CCCCCC3)C2=S)cc1 (stereo partly specified)	89*	·	-27	35	10	·
Cc1ccc2nc(NC(=O)C3CCN(S(=O)(=O)c4cccnc4)CC3)sc2c1	24	-8	9	15	22	-2
COc1ccc2c3c(n(C)c2c1)[C@@H](CO)N(C(=O)CN(C)C)CC31CCN(Cc2cccnc2)CC1	·	·	·	·	-18	·
C[C@H]1CCCCO[C@H](CN(C)Cc2ccccc2)[C@@H](C)CN([C@@H](C)CO)C(=O)c2cc(NC(=O)Nc3ccccc3)ccc2O1	·	·	·	·	8	·
COc1ccc2[nH]c(=O)c(CN(C(=O)COc3ccccc3)C(C)C)cc2c1	-5	64*	-2	-19	·	34
O=C(NCCc1ccc(O)c(O)c1)C1COc2ccccc2O1 (stereo unspecified)	-20	121*	-2	4	1	71
C[C@@H]1CN([C@@H](C)CO)C(=O)c2cc(NC(=O)CCC(F)(F)F)ccc2O[C@@H](C)CCCCO[C@@H]1CN(C)Cc1ccc(C(F)(F)F)cc1	·	·	·	·	-3	·
COC(=O)Cc1[nH]n(-c2nc3ccccc3s2)c(=O)c1C(C)=Nc1ccc(Cl)cc1	17	-71	38	44	-5	-68*
CN(c1ccccc1)S(=O)(=O)c1cccc(NC(=O)c2cc(=O)c3ccccc3o2)c1	51*	-1	5	49	67*	-3
OCCN1CCN(CC/C=C2/c3ccccc3Sc3ccc(Cl)cc32)CC1	-25	·	80*	-13	·	·
CN1C(=O)c2cc(NC(=O)c3cccs3)ccc2OC[C@@H]2O[C@@H](CC(=O)NCC3CC3)CC[C@H]21	·	·	·	·	2	·
O=C(N/N=C/c1ccc(Cl)cc1)c1n[nH]c2c1CCCC2	-3	-6	0	-29	-74	0
Cc1nc(-c2ccc(NC(=O)Cc3ccccc3)cc2)cs1	-19	57*	-18	-31	-62	29
C/C(=N\n1c(C)nc2ccccc2c1=O)c1ccc(N)cc1	1	27	·	-9	6	10
C[C@H]1CN([C@@H](C)CO)C(=O)Cc2cc(NC(=O)C3CCCCC3)ccc2O[C@H]1CN(C)C(=O)NC1CCCCC1	·	·	·	·	-17	·
CCCC(=O)NC(c1ccccc1OC)c1ccc2cccnc2c1O (stereo unspecified)	20	13	71*	7	·	-2
C[C@H](CO)N1C[C@H](C)[C@H](CN(C)C(=O)Nc2ccc(F)cc2)Oc2ccc(NC(=O)Nc3cccc4ccccc34)cc2CC1=O	·	·	·	·	-2	·
CC1(C)CC(=O)C2=C(C1)OC1=C(C(=O)CC(C)(C)C1)C2c1ccc(O)cc1O	104*	34	1	82*	·	28
